About 79,000 compounds went through this panel and 15% of them were active in at least one assay; those are over-represented in the sample as a whole. Values without a mark were called inactive. Active and inactive are the calls of the source. Cut-off read from the data, not from the text of the source: active = growth inhibition above about 70%; inactive = the rest.
What was measured:
[1] = NCI Yeast Anticancer Drug Screen. Data for the rad50 strain (AID 155);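 note: 0% = growth of vehicle-only cultures of the same strain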; conditions: S. cerevisiae rad50 strain growth inhibition, active compounds read high
In short: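 Vehicle-treated cultures provide the reference for the growth inhibition reported for compound-exposed, repair-deficient yeast.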

[2] = NCI Yeast Anticancer Drug Screen. Data for the mec2-1 strain (AID 157); conditions: S. cerevisiae mec2-1 strain, active compounds read high
In short: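 Yeast mec2-1 mutant treated with compound. Readout: growth inhibition vs vehicle controls.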

[3] = NCI Yeast Anticancer Drug Screen. Data for the sgs1 mgt1 strain (AID 161);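 note: 0% = growth of cultures given vehicle only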; conditions: S. cerevisiae sgs1 mgt1 strain, active compounds read high
In short: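 Mutant yeast exposed to compound; growth scored against vehicle-only wells.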

[4] = NCI Yeast Anticancer Drug Screen. Data for the cln2 rad14 strain (AID 165);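 note: 0% = growth equal to vehicle treated cultures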; conditions: S. cerevisiae cln2 rad14 strain, active compounds read high
In short: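 cln2 rad14 yeast strain; compound exposure; growth inhibition read vs vehicle controls.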

[5] = NCI Yeast Anticancer Drug Screen. Data for the bub3 strain (AID 167); conditions: S. cerevisiae bub3 mutant strain, active compounds read high
In short: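 Mutant yeast screening strain plus compound; vehicle-treated cultures serve as the 0% inhibition reference.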

[6] = NCI Yeast Anticancer Drug Screen. Data for the mlh1 rad18 strain (AID 175); conditions: S. cerevisiae mlh1 rad18 strain growth inhibition, active compounds read high
In short: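 Yeast w/ defined DNA-repair lesions; compound exposure; growth vs vehicle controls → % inhibition.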

[7] = at 5.0 µM (retest, dose inferred, filed as 0.5)
[8] = at 50.0 µM (retest, dose inferred, filed as 5.0)

Structure (SMILES)	growth inhibition [1, 7]	growth inhibition [1, 8]	growth inhibition ([1]; at 50.0 µM)	growth inhibition [2, 7]	growth inhibition [2, 8]	growth inhibition ([2]; at 50.0 µM)	growth inhibition [3, 7]	growth inhibition [3, 8]	growth inhibition ([3]; at 50.0 µM)	growth inhibition [4, 7]	growth inhibition [4, 8]	growth inhibition ([4]; at 50.0 µM)	growth inhibition [5, 7]	growth inhibition [5, 8]	growth inhibition ([5]; at 50.0 µM)	growth inhibition [6, 7]	growth inhibition [6, 8]	growth inhibition ([6]; at 50.0 µM)
O=C(/C(=C/c1ccc(Cl)cc1)c1ccccc1)c1ccc(O)cc1	94% (active)	94% (active)	95.8% (active)	64%	97% (active)	95.5% (active)	94% (active)	94% (active)	96.5% (active)	53%	92% (active)	92.5% (active)	89% (active)	95% (active)	97.3% (active)	96% (active)	95% (active)	97% (active)
O=C(Nc1ccc(Cl)c(Cl)c1)Nc1cc(Cl)ccc1Oc1ccc(Cl)cc1S(=O)(=O)O	52%	97% (active)	90.5% (active)	32%	99% (active)	93.5% (active)	55%	99% (active)	93.6% (active)	35%	99% (active)	92.2% (active)	43%	99% (active)	92.5% (active)	61%	98% (active)	91% (active)
CP(=O)(c1ccccc1)c1ccccc1	-20%	-17%	12.3%	-1%	5%	13.2%	-21%	-14%	18.4%	18%	-12%	6.05%	-22%	-20%	5.05%	-24%	-25%	41.8%
FC(F)(F)c1nc(SCc2ccc(Cl)cc2)n[nH]1	3%	20%	2.45%	0%	1%	-13.8%	-7%	15%	-22.4%	-10%	-17%	38.6%						
c1ccc2c(c1)CC1c3[nH]c4ccccc4c3CCN21 (stereo not given)	-6%	-5%	88.3% (active)	9%	6%	76.9% (active)	-8%	-10%	82.8% (active)	22%	31%	88.2% (active)	6%	23%	77.7% (active)	7%	3%	74% (active)
CCOP(=O)(OCC)/C(C#N)=C/c1ccc(Oc2ccccc2)cc1	-12%	97% (active)	90.2% (active)	-42%	98% (active)	93.6% (active)	-11%	97% (active)	91.5% (active)	-5%	98% (active)	90.6% (active)	-3%	94% (active)	90.5% (active)	1%	97% (active)	89.8% (active)
Cc1cc(N2C(=O)CCSC2=S)ccc1Cl	88% (active)	28%	90.9% (active)	7%	27%	88.8% (active)	48%	43%	90.6% (active)	47%	43%	54.5%	45%	71% (active)	86% (active)	82% (active)	18%	87.5% (active)
CN1CCN=C1c1ccc(NC(=O)Nc2ccc(NC(=O)Nc3ccc(C4=NCCN4C)cc3)cc2)cc1	-1%	80% (active)	84.8% (active)	-15%	85% (active)	86.5% (active)	-15%	74% (active)	90% (active)	-10%	61%	50.8%	-2%	83% (active)	92% (active)	1%	83% (active)	93.8% (active)
O=P(Nc1ccccc1)(OCc1ccccc1)OCc1ccccc1	-4%	98% (active)	98.5% (active)	12%	99% (active)	94.7% (active)	-4%	99% (active)	98.8% (active)	13%	99% (active)	67%	0%	99% (active)	40.8%	5%	99% (active)	99.1% (active)
CC(C)N(C(=O)C12C3C4C5(C#N)C3C1(C#N)C5C42I)C(C)C (stereo not given)	41%	41%	82% (active)	22%	22%	48%	13%	13%	31.6%	12%	12%	68.5%	17%	17%	91.5% (active)			
Cc1ccc(Cl)cc1NN	-1%	95% (active)	96.5% (active)	5%	97% (active)	99.2% (active)	2%	89% (active)	48.6%	-1%	94% (active)	97.6% (active)	-2%	97% (active)	96.9% (active)	5%	96% (active)	47.6%
Nc1ccc(C(=O)/C=C/c2ccccn2)cc1	3%	45%	8.2%	-6%	64%	31.4%	1%	60%	17.8%	9%	38%	17.6%	-1%	79% (active)	66.8%	6%	82% (active)	27.9%
COc1ccc(Cc2ccccc2C(=O)O)c2ccccc12	97% (active)	96% (active)	99.1% (active)	98% (active)	98% (active)	99.2% (active)	97% (active)	99% (active)	99.5% (active)	95% (active)	96% (active)	98.7% (active)	96% (active)	98% (active)	98.9% (active)	97% (active)	98% (active)	99% (active)
Cc1cc(=O)c2c(ccc3cc4ccccc4cc32)[nH]1	-6%	41%	66.8%	0%	58%	38.1%	-16%	54%	45.8%	-5%	17%	43.8%	-7%	22%	39.6%			
[Ce+3].[Cl-].[O-]/N=C(\c1ccccc1)c1ccccn1.[O-]/N=C(\c1ccccc1)c1ccccn1.[O-]/N=C(\c1ccccc1)c1ccccn1	36%	66%	85.5% (active)	28%	76% (active)	85.4% (active)	32%	75% (active)	85.8% (active)	29%	32%	76.7% (active)	41%	95% (active)	88.3% (active)	39%	91% (active)	86.2% (active)
CC(=O)OC[C@@]1(C)[C@@H]2CC[C@]3(C)[C@H](C(=O)C=C4[C@@H]5CC(C)(C)CC[C@]5(C(=O)O)CC[C@]43C)[C@@]2(C)CC[C@@H]1OC(C)=O	23%	84% (active)	43.1%	23%	88% (active)	94.2% (active)	28%	88% (active)	92.8% (active)	39%	93% (active)	95.7% (active)	9%	91% (active)	92.7% (active)	29%	88% (active)	95.6% (active)
CN1C(C)(C)CC(O)(C#N)CC1(C)C	4%	99% (active)	98.6% (active)	2%	99% (active)	99.7% (active)	1%	99% (active)	99.3% (active)	-6%	97% (active)	99.2% (active)	-7%	99% (active)	99.5% (active)			
CCN(CC)CCNc1ccc(OC)c2cccnc12	15%	30%	99.3% (active)	1%	9%	99.4% (active)	8%	16%	99.3% (active)	5%	-2%	98% (active)	10%	16%	99.5% (active)	17%	25%	98.8% (active)
COc1ccc2nccc(C(=O)CBr)c2c1	24%	23%	92% (active)	32%	-5%	93% (active)	61%	20%	97.4% (active)	-1%	10%	31.3%	13%	34%	97.2% (active)	31%	37%	96.6% (active)
O=CCCCc1cc2c(cc1Br)CCC2	0%	62%	60.9%	14%	62%	70.9% (active)	11%	73% (active)	64.2%	10%	82% (active)	72.2% (active)	23%	92% (active)	77.5% (active)	21%	91% (active)	50.4%
